Most compounds without a hit are left out; they make up all but 4.5% or so of the library.
DAX1 inh-1: DAX1 (NR0B1) inhibitors, primary screen, cell-based, HEK293, Gal4-DAX1, luciferase luminescence. inhibition, % at 6.75 µM. HEK293 Gal4-DAX1 luciferase reporter. Nuclear receptor subfamily 0 group B member 1 (Homo sapiens), P51843. 340,000 compounds, 0.99% hits;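 active means inhibition above the mean over all tested compounds plus 3 SD, cut at about 4.2% in these data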;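 further: 0% = DAX1-transfected cells with DMSO and 100% = empty-vector control cells with DMSO; inhibition shows as a rise in luminescence from relieved DAX1 repression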
Target sequence (P51843 207-470 limits assumed): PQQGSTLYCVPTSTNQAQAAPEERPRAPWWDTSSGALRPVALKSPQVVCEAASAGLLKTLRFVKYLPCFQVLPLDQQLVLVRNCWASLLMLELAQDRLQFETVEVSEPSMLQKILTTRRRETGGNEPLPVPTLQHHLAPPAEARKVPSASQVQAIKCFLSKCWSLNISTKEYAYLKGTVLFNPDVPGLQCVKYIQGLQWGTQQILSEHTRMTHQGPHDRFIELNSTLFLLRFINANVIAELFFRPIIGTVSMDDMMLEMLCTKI
FXN GAA850 act: FXN promoter activators, primary screen, cell-based, luciferase luminescence, HEK293 lucGAA850. 360,000 compounds, 0.56% hits. activation, % at 6 µM. AID 540364, 2011. HEK293 lucGAA850 FXN promoter luciferase reporter, 24 h; percent of 10 µM SAHA response;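 active means activation above the average of all compounds screened plus 3 SD, cutoff fixed separately per campaign, cut at about 7.5% in these data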;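 further: 0% = DMSO wells and 100% = 10 µM SAHA wells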
hcDAF12 agonist: H. contortus DAF-12 nuclear receptor activators, primary screen, cell-based, luminescence, HEK293, lit1-tk-luc reporter; HEK293 hcDAF-12 lit1-tk-luc reporter; 0% DMSO, 100% Δ7-dafachronic acid; activation, % at 6.8 µM; 370,000 compounds, 1.4% hits;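 active means activation above the mean of all tested compounds plus 3 SD, cut at about 5.5% in these data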;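 further: 100% = response to 3 µM Δ7-dafachronic acid high control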
hgDAF-12 ag: H. glycines DAF-12 receptor agonists, primary screen, cell-based, luminescence, HEK293, GAL4 fusion, UAS-luciferase | AID 687014, 2013 | HEK293 GAL4-hgDAF12 UAS-luciferase reporter, agonist luminescence; normalized to butyrate control | Nuclear hormone receptor DAF-12 (Heterodera glycines), GAL4 fusion | 370,000 compounds, 1.8% hits | activation, % at 6.8 µM;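 active means activation above a cutoff set at the mean of all screened compounds plus 3 SD, cut at about 10% in these data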;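 further: 0% = DMSO wells and 100% = sodium butyrate wells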
ssDAF-12 act: S. stercoralis DAF-12 nuclear receptor activators, primary screen, cell-based, luminescence, HEK293, GRIP1 co-expression, lit1-tk-luc; 370,000 compounds, 1% hits; HEK293 ssDAF-12/GRIP1 lit1-tk-luc reporter; % of 3 µM dafachronic acid response; AID 652126, 2013; Nuclear hormone receptor DAF-12 (Strongyloides stercoralis); activation, % at 6.8 µM;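 active means activation above the mean over all tested compounds plus 3 SD, cut at about 0.9% in these data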;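 further: 0% = DMSO-only wells and 100% = 3 µM delta7-dafachronic acid wells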
DAX1 inh-2: DAX1 (NR0B1) inhibitors on StAR promoter, primary screen, cell-based, luminescence, SF-1 (NR5A1), full-length DAX-1 | AID 652010, 2013 | 370,000 compounds, 1.1% hits | HEK293T StAR-luciferase reporter, SF-1/DAX-1 repression relief | inhibition, % at 6.8 µM;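 active means inhibition above the mean over all tested compounds plus 3 SD, cut at about 3.6% in these data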;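 further: 0% = DAX-1 cells with DMSO and 100% = cells lacking DAX-1 with DMSO; higher inhibition means more luminescence from relief of DAX-1 repression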
The depositor's hits bear a star; · = no result shown.

SMILES	DAX1 inh-1	FXN GAA850 act	hcDAF12 agonist	hgDAF-12 ag	ssDAF-12 act	DAX1 inh-2
S=C(Nc1ccccc1)N1CCN(C/C=C/c2ccccc2)CC1	-0.8	-0.3	-0.6	-3.5	-2.0	3.6*
CCCCN1CCS(=O)(=O)N(Cc2cn(Cc3ccccc3Br)nn2)C(C(=O)OC)C1 (stereo unspecified)	·	·	-1.4	-0.7	-0.7	-1.1
Cc1cc(/C=C(/C#N)C(=O)Nc2ccccc2)c(C)n1-c1cccnc1	0.0	3.3	1.4	10.8*	-1.3	1.9
CC(SCC(=O)O)c1nc2ccccc2[nH]1 (stereo unspecified)	1.0	0.4	-0.3	2.5	1.0*	0.5
COc1ccc(S(=O)(=O)NCc2cccnc2)cc1NC(=O)c1ccccc1	5.3*	0.5	0.8	-2.2	-0.8	-0.2
NC(=S)N/N=C/c1ccc(-c2ccccc2)o1	2.3	0.2	-0.5	6.7	-1.4	-1.5
COC(=O)[C@]12C[C@H](CC(=O)NCCc3ccccc3OC)C(=O)N(Cc3cccc4ccccc34)C1=C[C@H](COCc1ccccc1)O[C@@H]2C	·	·	-3.1	-2.3	-1.3	-1.4
COc1ccc(C2CC(c3ccccc3C)n3nc(N)nc3N2)cc1 (stereo unspecified)	5.1*	0.9	0.7	-1.3	-1.6	0.1
CCc1ccc(N2C(=O)C[C@@](C#N)(C(=O)OC)[C@H]2c2ccccc2)cc1	·	·	-0.2	-5.6	-1.0	0.6
CSc1ccccc1OCc1cc(C(=O)N2CCCC2c2nonc2C)no1 (stereo unspecified)	0.8	3.0	5.9*	12.8*	0.3	1.1
Cc1ccc(S(=O)(=O)NC2=C(N3CCN(Cc4ccccc4)CC3)C(=O)c3ccccc3C2=O)cc1	5.3*	-1.4	-0.4	0.8	-1.4	1.2
CC(=O)C(C)Oc1ccc2c3c(c(=O)oc2c1)CCCCC3 (stereo unspecified)	1.6	5.3	3.6	11.1*	-1.3	-0.1
O=C(c1cc2ccccc2o1)N1CCN(Cc2nc3ccccc3s2)CC1	0.6	1.5	6.2*	4.8	0.7	0.4
Cc1nn(Cc2ccccc2)c(Cl)c1C(=O)NCc1ccc(C)n1C	3.2	-0.9	-0.3	-1.1	-1.6	-0.2
COC(=O)[C@]12C[C@H](CC(=O)NCCCCc3ccccc3)C(=O)N(Cc3cccc4ccccc34)C1=C[C@H](C(C)C)O[C@@H]2C1CC1	·	·	-0.6	-2.5	1.3*	-1.2
CN1C(=O)Nc2cccc3cccc1c23	4.4*	0.8	3.5	-2.3	-0.3	-0.4
NC(=O)CNC(=O)c1ccc(Cl)cc1	5.6*	0.3	-2.1	-1.8	-0.8	0.1
COC(=O)CNC(=O)c1cc(OC)cc(OC)c1	0.7	0.7	-0.7	-1.0	-0.6	3.8*
Cc1cc(NC(=O)CSc2nnc(-c3ccc4c(c3)OCCO4)o2)no1	-0.7	1.8	3.9	10.3	0.0	3.9*
COc1cc([N+](=O)[O-])cc(/C=N/NC(=O)Cn2nccc2C)c1O	6.0*	1.1	-0.8	-2.3	-1.1	-0.6
Cc1cc(C)c(C#N)c(SCc2nc3ccccc3c(=O)[nH]2)n1	0.3	7.6	3.4	9.6	0.5	2.3
COc1ccc(C(=O)CSc2nnc(-c3ccc(C(C)(C)C)cc3)n2C)cc1	·	·	-3.4	3.9	-1.4	-0.4
COc1ccc(NC(=S)NC(=O)c2ccc(Br)o2)cc1	0.7	5.8	1.1	10.8*	0.3	1.2
CC[C@]12c3[nH]c4ccc(Cl)cc4c3CCN1C(=O)[C@@H](CC(=O)NC/C=C(\C)CCC=C(C)C)C[C@@H]2C(=O)N1CCN(C(=O)c2ccco2)CC1	-0.9	-3.7	-2.0	-0.1	2.1*	-1.4
CC(=O)Nc1c(I)c(NC(C)=O)c(I)c(C(=O)O)c1I	-0.1	1.0	-1.4	-0.3	-1.2	0.9
SMILES	DAX1 inh-1	FXN GAA850 act	hcDAF12 agonist	hgDAF-12 ag	ssDAF-12 act	DAX1 inh-2
Cc1cc(=O)[nH]c(SCC(=O)Nc2ccc(F)c(F)c2)n1	·	·	-1.2	5.7	-0.7	0.1
COC(CNC(=O)c1ccc2nc3ccccc3c(=O)n2c1)OC	0.5	0.0	5.7*	3.8	-0.9	0.1
Cc1onc(-c2ccccc2Cl)c1C(=O)NCC1CCCO1 (stereo unspecified)	-0.9	2.2	-0.7	-0.5	-1.0	-0.1
COc1ccc(-c2c(C#Cc3ccc(N(C)C)cc3)c3ccccc3n2C)cc1	-1.2	4.6	5.8*	3.0	0.3	0.5
COCCNS(=O)(=O)c1ccc(C2CNC(=O)C2)cc1 (stereo unspecified)	5.2*	-1.2	0.2	2.1	-1.5	1.2
CC1(C)CCc2c([nH]c3ccccc3c2=O)O1	5.5*	-2.3	-2.1	-4.8	-0.7	0.1
CCCN1CCN(CCCNC(=O)c2cc3c(=O)n(C)c4ccccc4c3n2C)CC1	8.4*	3.7	0.8	0.4	-0.7	1.8
COc1ccc(Nc2nc(C)c3ccccc3n2)cc1	2.6	7.0	6.5*	10.0	1.1*	1.5
COc1ccc2oc(C(=O)CCC(=O)O)c(N)c2c1	0.0	-3.4	2.4	3.1	-1.0	2.6
O=c1[nH]cnc(O)c1N=Nc1ccccc1	1.1	1.7	-1.4	4.9	-1.6	0.5
CC1Oc2ccccc2N(CC(=O)NCc2ccc3c(c2)OCO3)C1=O (stereo unspecified)	0.8	1.4	2.4	11.3*	-0.4	0.9
Cc1c(Cl)cnc(NC(=O)COC(=O)c2cc3c(s2)CCC(C)C3)c1Cl (stereo unspecified)	1.3	1.1	1.0	5.2	1.4*	-0.1
COc1ccc2occ(C(=O)c3ccc(N)cc3)c2c1	0.9	-1.8	1.0	8.5	-0.7	1.0
CCOC(=O)c1c(CN2CCCCC2)n(C)c2cc(Br)c(OC)cc12	-0.5	-0.3	-1.5	0.1	-1.1	-0.3
CN1C2=N[C@@H](c3ccc4c(c3)OCO4)CC(=O)N2/C(=C\c2ccccc2)[C@H]1c1ccccc1	·	·	-3.6	4.9	-1.5	·
CCN(CC)C(=O)CC[C@H]1CC[C@]2(CCCN(C3CCCCC3)C2)O1	·	·	-1.1	0.6	-1.1	1.3
COc1ccccc1C(=O)CSc1nnc(-c2ccncc2)n1-c1ccc(Cl)cc1	·	·	0.2	0.4	-1.4	-0.6
Cc1cccc(C)c1Nc1nnc(SCC(=O)NCc2cccs2)s1	0.6	0.7	0.3	1.9	-1.4	-0.1
COc1ccc(-n2c(SCC(=O)Nc3cccc4ccccc34)nnc2-c2ccco2)cc1	·	·	-1.5	1.3	-1.0	-1.3
